Reference: the supplement of paper PMC6555819

Tested on: PPARg:RXRa DBDmut IVT, anti-RXR (DBD mutation: RXRa K156A/R161A, NR concentration 270 nM, RXRa partner concentration 90 nM)
Experiment: PBM binding z-score (relative to random genomic background probes); higher = stronger binding; sequences stand for … in GC…GCGATTGACAGCGTAGAATGAAGG
Method in brief: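 Custom Agilent 4×180K protein-binding microarrays carried double-stranded probes, each with a 34-nt variable region. These regions held direct-repeat seeds, single-nucleotide variants, half-site ablations and random human genomic background sequences. Ligand-free nuclear receptor dimers were incubated on the arrays for 1 h, antibodies against each partner (one per run) detected binding, and scanned fluorescence was regression-normalized. Binding z-scores take the random background probes as reference.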

| Sequence | PBM binding z-score |
| --- | --- |
| ATCTCTAGGTAAGACACAGTTCAGTGAAGAACGC | 2.01 |
| CCGACTGGGGCAAGGTTACGATAACGCACAGCCA | 3.36 |
| AATACAGGGTCACTAGTCCAGAGTAGGTACGAAT | 3.25 |
| ACTTACTGGTCAACGAGGTTATAGCACGCGTATA | 1.29 |
| TAGCCTAGGTCATTCAGCGGCCAGTATAGAAAGC | 1.69 |
| CCTACTGGGCCATCAGGTCATTCATATCAACGTT | 4.57 |
| CCTACTGGCCCATTCAGAGGTCATTGATCATATG | -0.184 |
| GCTTGTAGTTCAAGGTTAAGAAAGACTAAGCTAA | -0.00904 |
| TCTAGTTGGTCACTGAGGTCACACACGACGGGTA | 2.68 |
| ACTGACGGGTCAACGAGGTTATAGCACGCGTATA | 0.94 |
| ATCTCTAGGTAAGACGCAGTTCAGTGAAGAACGC | 1.69 |
| GGAATGAGGGCAAAGTTGATAGCATCTGTCGACG | 5.52 |
| CGTCCAAGGTCAAGGTCAGTAAAAGAGACTCGAA | 3.53 |
| TCTATTAGTTGATTAGGGCTACCGAAACAGCGGA | 1.71 |
| TCTAGTTGGTCAAAGATCACACACTCGAAATGCG | 2.51 |
| AGTCAGAGTTCAGGACGAGGTAACGTAAAGCACG | -0.749 |
| CGAACTAGGTCACGGACAGTGAATCTCCGCACGC | 8.66 |
| TCATATAGGTAAAAGCTAGGTGAAAGTCCGATCT | 3.84 |
| TCGAGTAGGTAACCAATGGGGCATTCAGCTTTCT | 2.5 |
| TCGAGTAGGTTAGCAATGGGGCATTCAGCTTTCT | 2.43 |

| Sequence | PBM binding z-score |
| --- | --- |
| ATGTCTAGGTAACCAAGTTCAGTGAATGCCGAAC | 2.35 |
| TCTATTAGTTGAAGGGCAAGCGACGAGTCCGTTT | 2.2 |
| TCTGCGAGGTCAGTTGGTCAGCTAACGAGCTGCC | 1.99 |
| AGAATGAGGTTACCAAAGATCCGGGAAACGCTTG | 3.81 |
| GCTAGCAGGCCATTTGGGTCACTCCATGACGGGC | 1.48 |
| CTCGAAAGGTCGGTTGAGGTGAGGATACGGATAA | -0.21 |
| CCTATTAGTTGACCATAATGGCAACCGAAGCTCG | 0.772 |
| CCTACTGGACCACGAAAGGTCATTGATTCAGTGA | 3.39 |
| CTTCAAAGTTCAAGGTAACGTAACAGAAAGCAGC | 0.401 |
| TCGAGTAGGTTACCAATCGGGCATTCAGCTTTCT | 3.13 |
| AGAACGAGGGCAATGAGATGATAGCACGGGTGGC | 3.28 |
| CCGAGTAGGTTTTGGGGCATTCAGGCAACGGTGA | 0.795 |
| CCTATTAGTTGACCATAAGTGCAACCGAAGCTCG | 0.899 |
| TCATATAGGTAAATGCTAGGTGAAAGTTCGATCT | 3.99 |
| CGTCCAAGGTCAGAGCGGTCAGTGAATGCCGAGT | 2.63 |
| TAGCCTAGGTCCTGGGCCAGTATACCACGCGAAC | -1.56 |
| GGAACGACGGCAAAGTTGATAGCATCTGTCGACG | -0.332 |
| GTACCAAGGTGAGTAGGTCGTTGATGAGTAGGCG | 1.77 |
| CGAACTAGGTCCAGGACAGTGAATCTCCGCACGC | 2.08 |
